This is part of a sample that, as a whole, favours compounds with a hit. Of some 79,000 tested, about 15% had one in any assay. Active and inactive are the calls of the source. No stated cut-off is given here; in the data, active means growth inhibition above about 70%; inactive means the rest.
Experiment: NCI Yeast Anticancer Drug Screen. Data for the rad18 strain (AID 177)
Conditions: S. cerevisiae rad18 mutant growth inhibition, stronger effect = higher value
Experimental: Growth inhibition of yeast strains with defined genetic alterations is measured as a screen for potential anti-cancer activity. Selected strains with alterations in DNA damage repair or cell cycle control were exposed to compounds and growth inhibition was measured relative to vehicle treated controls. The strain used in this assay is rad18

Measured: growth inhibition

CCCCCCCCCCCCCCCCP(=O)(O)OP(=O)(O)OCC1OC(n2ccc(N)nc2=O)C(O)C1O (stereo not given)
inactive: at 1.2 µM -1% | at 3.7 µM -2% | at 11.0 µM 3% | at 33.0 µM 0% | at 100.0 µM 11%

c1c(N2CCOCC2)ssc1=[N+]1CCOCC1
inactive: at 1.2 µM -1% | at 3.7 µM -2% | at 11.0 µM -1% | at 33.0 µM -1% | at 100.0 µM -2%

O=c1oc2ccccc2c(O)c1C(c1ccc2c(c1)Cc1ccccc1-2)c1c(O)c2ccccc2oc1=O
inactive: at 1.2 µM 21% | at 3.7 µM 25% | at 11.0 µM 23% | at 33.0 µM 52%
active: at 100.0 µM 96%

c1ccc2cc3n[se]nc3cc2c1
active: at 100.0 µM 96%
inactive: at 1.2 µM 4% | at 3.7 µM 13% | at 11.0 µM 4% | at 33.0 µM 68%

CC(C)(C)c1cc([N+](=O)[O-])cc([N+](=O)[O-])c1O
inactive: at 1.2 µM -30% | at 3.7 µM -13% | at 11.0 µM -18% | at 33.0 µM 17% | at 100.0 µM 30%

BrCC[N+]12CC[N+](CCBr)(CC1)C2
active: at 33.0 µM 89% | at 100.0 µM 95%
inactive: at 1.2 µM 10% | at 3.7 µM 25% | at 11.0 µM 53%

CCOP(=O)(CC(C)P(=O)(OCC)OCC)OCC.C[CH2][Sn]([Cl])([Cl])[CH2]C (stereo not given)
inactive: at 1.2 µM -2% | at 3.7 µM 4% | at 11.0 µM 24%
active: at 33.0 µM 75% | at 100.0 µM 92%

COc1ccc(OC)c(/C=C/[N+](=O)[O-])c1
active: at 100.0 µM 96%
inactive: at 1.2 µM 5% | at 3.7 µM 13% | at 11.0 µM 20% | at 33.0 µM 49%

Reference: PubChem BioAssay (NCI)
